Results as given in ChEMBL document CHEMBL3988442, “University of Dundee, Small-Polar-MMV Screening Library” (2021).
The campaign covered roughly 48,000 compounds. About 13,000 (27%) showed an effect of 50% or more. This is one part of the list.

The molecules below were run on Wolbachia pipientis (assay: Anti-Wolbachia Cell-Based Screen). Conditions: 5 µM.
Format: functional
Design: scale not given: in the data most compounds retested in dose-response had high values

Structure (SMILES)	Percent Effect [%]
OCCOc1ccc(NCc2cc(F)cc3cccnc23)cn1	-4.55
CCc1cc(N2CCC(n3cc(C(=O)NCC(C)C)nn3)CC2)ncn1	-7.159
CC(C)c1nnc2n1CCN(C(=O)c1ccc(OCC3CC3)cc1)C2	5.374
O=C1CC2(CCN(Cc3ncc[nH]3)CC2)CN1Cc1cc(F)cc(F)c1	5.031
CC(C)NC(=O)c1ccc2c(c1)C(c1nc[nH]n1)CN2S(C)(=O)=O (stereo not drawn)	2.921
O=C(N[C@@H]1CN(Cc2ccc(F)c(F)c2)C[C@H]1O)c1cscn1	124.1
CN(Cc1ccc(-n2cccn2)cc1)C[C@@H]1CCCN2CCCC[C@H]12	18.72
Cc1ccc(CNCc2ccc(-n3nc(C)cc3C)nc2)cc1	-14.48
COc1cc2nc(C)sc2cc1NC(=O)CN(C)C(C)C	-15.43
CCc1ccc(C(C)NC(=O)CN(C)Cc2ccc(C)o2)cc1 (stereo not drawn)	6.981
CCC1=N[C@@]2(CC[C@@H]3CN(CC4CC4)C[C@@H]32)C(=O)N1	9.591
CSc1ccccc1NC(=O)CCC(=O)N(C)C1CCN(C)CC1	6.723
Cc1cnc2n1CCN(C)C21CCN(CC2CC2)CC1.O=C(O)C(F)(F)F.O=C(O)C(F)(F)F.O=C(O)C(F)(F)F	2.342
O=C(C1=CCCC1)N1C[C@H]2CCC[C@@]2(COCc2ccncc2)C1.O=C(O)C(F)(F)F	12.49
O=C1CCC2(CCOC2)CN1Cc1ccc2nsnc2c1 (stereo not drawn)	-12.42
O=S(=O)(Nc1c(F)cccc1N1CCCC1)c1cncc(F)c1	-6.105
Cc1ccccc1OCCC(=O)N1CCc2nc(C)n(C)c(=O)c2CC1	7.029
CCCS(=O)(=O)N1C[C@@H]2CN(Cc3cnn(C)c3)CCO[C@@H]2C1.O=C(O)C(F)(F)F	-20.93
Cc1csc(CN(C)C(=O)C2CCC(=O)N(CCN(C)C)C2)n1 (stereo not drawn)	2.129
CCCSc1ncc(-c2nccn2CCO)cn1	-55.57
O=C1CN(C(=O)c2nnn(-c3ccc(C(F)(F)F)cc3)n2)CCN1	7.084

Structure (SMILES)	Percent Effect [%]
O=C(c1cc(=O)n(-c2ccccc2)[nH]1)N1CCCC(c2ccn[nH]2)C1 (stereo not drawn)	77.64
CN(CC(=O)NCC(=O)Nc1ccc(F)cc1)Cc1cccs1	82.61
CCn1nc(C)c2nnn(CC(=O)Nc3c(C)cccc3C)c(=O)c21	15.34
Cc1ccc(S(=O)(=O)N2CCN(CCC#N)CC2)s1	7.923
O=C(NCc1cccs1)c1nc2c(o1)CN(C(=O)c1cccnc1)C2.O=C(O)C(F)(F)F	7.988
CC(C)N1CCC(c2nccnc2Nc2ncccn2)CC1	97.4
COCCNc1ccccc1CNC(=O)C1CCCOC1 (stereo not drawn)	-2.92
O=C(NCc1ccccn1)NCc1ccc(Cl)s1	100.6
Cc1ccc(-c2nnc(CN3CCc4cnc(C)nc4C3)o2)cc1	-1.089
CC(O)c1cn(CC2CCN(C(=O)CN3CCCC3=O)CC2)nn1 (stereo not drawn)	-6.496
CC(C)c1ncc(CN2C[C@@H](CN3CCCN(C)CC3)[C@@H](CO)C2)cn1	-6.838
Cc1cnn(C2CCCN(C(=O)CCCn3ccnc3C)C2)c1 (stereo not drawn)	111.3
Nc1cc2c(nn1)CCN(C(=O)Cc1ccc3c(c1)CCO3)C2	8.586
Fc1ccccc1CN1CCC(c2noc(-c3ccccn3)n2)CC1	178
COC(=O)CCC(=O)N1CCc2nc(C(=O)N3CCCCC3)sc2CC1	-23.17
CN(C)Cc1nc(-n2cnc(C(=O)NCC3CC3)c2)n2ccccc12	123.3
COc1ccc(F)cc1C[S+]([O-])CC(=O)NCc1ccccc1C (stereo not drawn)	4.028
Cn1ccnc1CN1CC[C@@H](NS(C)(=O)=O)[C@@H]1Cc1ccccc1.O=C(O)C(F)(F)F	9.127
Cc1cnn(CC2CN(Cc3nc(C4CC4)no3)CCO2)c1 (stereo not drawn)	115.6
O=C(c1cccnc1)N1CCN(c2ccnc3ccsc23)CC1	-5.057
CCC(Cn1ccnc1)n1cnc2scc(C)c2c1=O (stereo not drawn)	110.7

Structure (SMILES)	Percent Effect [%]
CC(C)c1noc(CCC(=O)Nc2cc(F)ccc2F)n1	6.757
COCCN1CCC(CNCc2c[nH]nc2C(C)(C)C)CC1	88.21
Cc1cc2c(cc1Cl)C=CC1(CCN(CC(=O)N3CCOCC3)CC1)O2	104
Cc1noc(CN(C)c2nc(-c3ccco3)nc3c2CCN(C)CC3)n1	89.77
CCc1nc(N2CCN(CCOC)CC2)c2cnn(C)c2n1	1.381
CC(C)C(=O)N1CCC(CNc2nc(C(C)C)nc3c2cnn3C)CC1	-5.658
CCc1nn2c(=N)c(C#N)n[nH]c2c1-c1ccc(OC)cc1	103
CCOCC1CN(Cc2csc(C)n2)Cc2nccn2C1.O=C(O)C(F)(F)F (stereo not drawn)	-4.835
COc1cc(C)ccc1OCc1nc(C(=O)N2CCCO2)co1	-7.138
Cc1nc(CNC(=O)CCN2CCN(c3ccccn3)CC2)oc1C	-3.101
O=C(NCCNc1ncccn1)C1CCN(C(=O)N2CCCC2)CC1	88.68
CS(=O)(=O)Cc1ccc(CNc2ncc(C#N)cc2Cl)cc1	-4.102
CN1CC[C@]2(CN(CC3CCOCC3)C[C@H]2c2ccccc2)C1=O.O=C(O)C(F)(F)F	123.3
CCc1nnc(Nc2cc(C)nc(C3CCN(c4ncccn4)C3)n2)s1 (stereo not drawn)	164.2
CNC(=O)CN1CCO[C@H]2CN(CC3CCOC3)C[C@H]21.O=C(O)C(F)(F)F.O=C(O)C(F)(F)F (stereo partly drawn)	19.99
O=C(NCc1ncc[nH]1)c1c(F)cccc1I	-7.586
COc1ccc(CN2CCOC3(CCCN(c4nnc(C)o4)C3)C2)cc1.O=C(O)C(F)(F)F (stereo not drawn)	-9.107
COCCNC(=O)CCNC(=O)c1ccc(N2CCC(C)=N2)cc1	-2.111
CN(C(=O)CSc1ncc[nH]1)c1ccccc1	93.6
CCn1cc(CN2CCN(Cc3cc(C)cc(C)c3)C(=O)C2)cc1C#N	-8.463
CN1CCC(N2CC[C@H](c3nc4ccc(C(F)(F)F)cc4[nH]3)C2)CC1	-1.878
